From PubChem BioAssay (NCATS)
Inconclusive results are not listed. Active and inactive are the calls of the source. Unless noted, calls come from the whole dose curve; as a rule, active = well fitted curve in the direction sought with a large enough effect; inconclusive = small, poorly fitted or top-dose-only effect, or another doubt; inactive = no such curve, though single readings can be large; an effect the other way counts as inactive or inconclusive.

Experiments:
[1] = biological target: Glutaminase kidney isoform, mitochondrial (Homo sapiens) (UniProt O94925); experiment: qHTS for Inhibitors of Glutaminase (GLS): LOPAC Validation (AID 624146); conditions: glutaminase enzyme activity inhibition; series mostly up to 46.1 µM;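 note: glutamate product detected by oxidase and peroxidase coupled Amplex red fluorescence gain; % is set by controls: 0 for no effect and ±100 for the full control effect; nearly all actives have a fitted effect of over 60% in size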
How it was run: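 Human kidney-isoform GLS in 45 mM KH2PO4 pH 8.2, 0.02% Tween-20, with compound, started with 1mM L-Glutamine (added stock). Glutamate oxidase/HRP/Amplex red coupled fluorescence read at start and after 30 min at RT.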

[2] = qHTS of Trypanosoma Brucei Inhibitors: LOPAC Validation (AID 624147); conditions: purified enzyme assay, luminescence, 45 min; series mostly up to 57.5 µM; note: 0% is about no effect
How it was run: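 Luminescence from Kinase-Glo Plus, added after a 45-minute room-temperature reaction, served as the end-point read-out. The enzyme and substrate were preincubated with compound before ADP (130 uM final) initiated turnover. Concentration-effect curves came from normalized qHTS data.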

[3] = biological target: Glucagon-like peptide 1 receptor (Homo sapiens) (UniProt P43220); experiment: qHTS of GLP-1 Receptor Agonists: LOPAC Validation (AID 624148); conditions: GLP-1R agonist cell assay; series mostly up to 46.1 µM;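 note: 0% is about no effect; higher luminescence signal means agonism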
How it was run: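 HEK293 cells stably co-expressing GLP-1R and a cAMP-responsive luciferase reporter, plated 12 hours before compound, then incubated 4-6 hr at 37 deg C. Luminescence read 12 min after detection reagent.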

[4] = HTS Assay for Allosteric Antagonists of the Human D2 Dopamine Receptor: Hit Validation in HTRF (AID 624455); conditions: Cells stably expressing D1 dopamine receptor, inhibition mode; series mostly up to 46.1 µM;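 note: stable D1 dopamine receptor cell line scored for blocking the D1 response; % is set by controls: 0 for no effect and ±100 for the full control effect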
How it was run: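 Validation of hits used D1 receptor stably expressed in cells with HTRF detection of response inhibition; origin screen measured calcium flux following EC80 dopamine in a force-coupled, inducible Hek293 Trex D2 cell line.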

[5] = biological target: Luciferin 4-monooxygenase (Photinus pyralis) (UniProt P08659); experiment: Biochemical firefly luciferase enzyme assay for NPC (AID 624030);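 note: purified P. pyralis luciferase at 10 nM with luciferin and ATP substrate; 0% = DMSO and -100% = full luciferase inhibition by PTC124 control; nearly all actives have a fitted effect of over 70% in size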; conditions: purified P. pyralis luciferase, luminescence, 5 min; series mostly up to 58.6 µM
How it was run: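 Purified P. pyralis luciferase at 10 nM in 50 mM Tris Acetate (final), luminescence read within 5 minutes of enzyme addition to compounds. Activity normalised to PTC124 versus DMSO; concentration-response curves classed by r2, magnitude and activity.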

[6] = S16 Schwann cell viability assay (CellTiter-Glo assay) (AID 624031); conditions: S16 rat Schwann cells viability, 24 h; series mostly up to 57.5 µM; note: nearly all actives have a fitted effect of over 70% in size; note: potency is the fitted concentration of half-maximal effect
How it was run: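 Untransfected S16 rat Schwann cells; compound 24 h, 37 °C/5% CO2; CellTiter-Glo ATP luminescence. % activity vs no-cell wells and DMSO controls (0%); concentration-effect curves classed by r2, response magnitude, activity.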

[7] = qHTS assay for small molecule activators of the p53 signaling pathway (AID 651743; active = well fitted activation curve with a large enough effect in the signal ratio, not every such curve was filed as active; the % refers to the signal ratio; note: % of control where 0% means no effect); conditions: HCT-116 p53RE-bla, beta-lactamase FRET ratio, 16 h; stronger effect = higher value
How it was run: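 Reporter: beta-lactamase driven by p53 response elements, stably integrated in HCT-116 cells. Cells seeded at 4,000/well, 5 h preincubation, compound (DMSO) 16 h at 37 C; B/G FRET substrate 2 h RT; fluorescence intensity read.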

[8] = S16 Schwann cell PMP22 intronic element firefly luciferase assay (AID 624032); conditions: S16 rat Schwann cells, PMP22 element FLuc, 24 h; series mostly up to 57.5 µM; note: nearly all actives have a fitted effect of over 30% in size; note: potency is the fitted concentration of half-maximal effect
How it was run: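 Rat S16 Schwann cells stably carrying firefly luciferase driven by a PMP22 intronic element, in 10% FBS, treated 24 h at 37 C. ONE-Glo luminescence normalized to PTC124 control and DMSO (0%); curves classed by r2, magnitude and activity.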

[9] = S16 Schwann cell PMP22 intronic element beta-lactamase assay (AID 624044; calls by dose curve;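 note: 0% = DMSO and -100% = potassium clavulanate positive control; nearly all actives have a fitted effect of over 15% in size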); conditions: S16 rat Schwann cells, PMP22 element beta-lactamase FRET, 24 h; series mostly up to 38.3 µM
How it was run: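 Beta-lactamase reporter under a PMP22 intronic regulatory element in stable S16 rat Schwann cells; 24 h compound exposure. 460 nm blue signal normalized between DMSO (0%) and potassium clavulanate, with 535 nm FRET tracking viability; curves classed by r2 and response.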

[10] = biological target: Voltage-gated inwardly rectifying potassium channel KCNH2 (Homo sapiens) (UniProt Q12809); experiment: qHTS Assay for Small Molecule Inhibitors of the Human hERG Channel Activity (AID 588834); conditions: U2OS BacMam hERG, FluxOR thallium flux fluorescence; series mostly up to 46.1 µM;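 note: U2OS cells transduced with hERG by BacMam; top concentration of the series differs between compounds; % is set by controls: 0 for no effect and ±100 for the full control effect; lower thallium flux fluorescence means stronger hERG block; nearly all actives have a fitted effect of over 50% in size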
How it was run: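 Cells were infected with hERG-BacMam virus for 4 hrs at room temperature, grown overnight, then seeded at 2000/well. After dye loading and roughly 10 min compound treatment, thallium influx was triggered and fluorescence recorded.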

[11] = qHTS assay for small molecule activators of the nuclear factor-kappa B (NF-kB) signaling pathway (AID 651749; active = well fitted activation curve with a large enough effect in the signal ratio; the % refers to the signal ratio; note: % of control where 0% means no effect); conditions: NF-kB-bla ME-180 cells, beta-lactamase FRET ratio, 16 h; activation: stronger effect = higher value
How it was run: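 NF-kB-bla ME-180 cells, 2,000/well; 23 nL compound or DMSO pinned; 16 hr, 37C/5% CO2; beta-lactamase FRET read-out.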

[12] = Cytotoxicity counterscreen for NFkB agonists and antagonists (AID 624476); conditions: NFkB reporter cell line viability counterscreen; series mostly up to 46.1 µM; note: % is set by controls: 0 for no effect and ±100 for the full control effect
[13] = qHTS Assay for Identification of Small Molecule Agonists for NFkB Signaling Pathway. (AID 624478); conditions: NFkB pathway reporter cell assay, agonist mode, cells co-stimulated with 10 pM TNF alpha; series mostly up to 46.1 µM;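 note: compounds tested together with TNF alpha at its EC50 of 10 pM; 0% is about no effect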
How it was run: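 Assay medium contained 0.5% FBS and 10 mM HEPES pH 7.3. Compounds were added together with TNF alpha (10 pM final), incubated 5 h at 37 C, and the beta-lactamase signal was measured fluorometrically.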

[14] = qHTS Assay for Identification of Small Molecule Antagonists for NFkB Signaling Pathway. (AID 624479; calls by dose curve; note: % is set by controls: 0 for no effect and ±100 for the full control effect); conditions: NFkB pathway reporter cell assay, antagonist mode; series mostly up to 38.3 µM
[15] = Cell Proliferation Assay against the TMD8 Cell Line (AID 651645); conditions: TMD8 DLBCL cell line proliferation/viability; at 46.1 µM (top of the series) unless noted;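 note: cells exposed to compound for 48 h before reading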
How it was run: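 Seed log-phase TMD8 cells in RPMI containing 5% FBS, add compounds at once, incubate 48 hours at 37C. Equilibrate to room temperature, add CellTiter-Glo, read luminescence after 15 minutes and express relative to DMSO and bortezomib controls.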

[16] = Cell Proliferation Assay against the HBL1 Cell Line (AID 651646); conditions: HBL1 DLBCL cells; at 46.1 µM (top of the series) unless noted;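 note: cells exposed to compound for 48 h before reading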
How it was run: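 HBL1, 500 cells/well, RPMI no phenol red + 5% FBS; cpd pinned, 48 h 37C/5% CO2; CellTiter-Glo, 15 min RT, luminescence. % activity: DMSO = 100%, bortezomib 9.2 uM final = 0%.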

[17] = Cell Proliferation Assay against the TMD8 Cell Line (Caspase readout at 16 hrs) (AID 651712); conditions: TMD8 lymphoma cells, caspase activation luminescence; series mostly up to 46.1 µM; note: potency is the fitted concentration of half-maximal effect
How it was run: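 Caspase-Glo luminescence after 16 h compound exposure of TMD8 cells, 37 °C, 5% CO2. Medium: RPMI without phenol red, 5% FBS. Normalisation: DMSO = 0%, bortezomib 9.2 uM final = 100%.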

[18] = Cell Proliferation Assay against the TMD8 Cell Line (Caspase readout at 8 hrs) (AID 651713); conditions: TMD8 lymphoma cells, caspase activation luminescence; series mostly up to 46.1 µM;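 note: 0% = DMSO and 100% = 9.2 µM bortezomib caspase signal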
How it was run: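 Luminescent caspase 3/7 assay; TMD8 cells, 8 h treatment at 37C, 5% CO2. Normalisation: DMSO 0%, 9.2 uM bortezomib 100%.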

Glucagon-like peptide 1 receptor (Homo sapiens), sequence (P43220 whole entry, looked up): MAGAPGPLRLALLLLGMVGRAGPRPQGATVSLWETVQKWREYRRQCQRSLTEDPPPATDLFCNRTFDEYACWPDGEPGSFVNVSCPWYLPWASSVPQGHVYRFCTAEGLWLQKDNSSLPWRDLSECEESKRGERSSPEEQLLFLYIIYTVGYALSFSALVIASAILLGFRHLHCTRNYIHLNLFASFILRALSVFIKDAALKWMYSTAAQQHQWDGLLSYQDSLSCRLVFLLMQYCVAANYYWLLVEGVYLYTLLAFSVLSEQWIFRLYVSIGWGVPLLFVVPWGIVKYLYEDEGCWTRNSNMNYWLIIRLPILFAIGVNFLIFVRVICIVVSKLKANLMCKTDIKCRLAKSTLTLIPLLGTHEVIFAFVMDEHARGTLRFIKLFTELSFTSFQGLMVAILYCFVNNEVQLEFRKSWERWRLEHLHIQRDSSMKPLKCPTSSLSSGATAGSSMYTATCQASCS
Luciferin 4-monooxygenase (Photinus pyralis), sequence (P08659 whole entry, looked up): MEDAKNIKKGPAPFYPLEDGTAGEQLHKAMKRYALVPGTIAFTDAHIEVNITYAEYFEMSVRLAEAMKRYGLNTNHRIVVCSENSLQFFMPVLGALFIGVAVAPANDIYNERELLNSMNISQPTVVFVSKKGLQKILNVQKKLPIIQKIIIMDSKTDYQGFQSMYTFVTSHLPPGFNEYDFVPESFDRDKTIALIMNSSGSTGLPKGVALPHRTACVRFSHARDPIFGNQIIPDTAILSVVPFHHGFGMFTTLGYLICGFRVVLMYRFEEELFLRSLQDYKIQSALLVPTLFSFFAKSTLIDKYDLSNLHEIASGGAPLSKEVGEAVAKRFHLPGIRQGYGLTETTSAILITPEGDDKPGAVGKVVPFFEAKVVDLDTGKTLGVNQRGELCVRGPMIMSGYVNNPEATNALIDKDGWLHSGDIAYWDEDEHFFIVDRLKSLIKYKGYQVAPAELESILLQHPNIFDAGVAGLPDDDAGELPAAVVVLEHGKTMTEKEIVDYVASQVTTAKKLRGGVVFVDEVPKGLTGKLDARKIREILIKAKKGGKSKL
Glutaminase kidney isoform, mitochondrial (Homo sapiens), sequence (O94925 whole entry, looked up, canonical isoform): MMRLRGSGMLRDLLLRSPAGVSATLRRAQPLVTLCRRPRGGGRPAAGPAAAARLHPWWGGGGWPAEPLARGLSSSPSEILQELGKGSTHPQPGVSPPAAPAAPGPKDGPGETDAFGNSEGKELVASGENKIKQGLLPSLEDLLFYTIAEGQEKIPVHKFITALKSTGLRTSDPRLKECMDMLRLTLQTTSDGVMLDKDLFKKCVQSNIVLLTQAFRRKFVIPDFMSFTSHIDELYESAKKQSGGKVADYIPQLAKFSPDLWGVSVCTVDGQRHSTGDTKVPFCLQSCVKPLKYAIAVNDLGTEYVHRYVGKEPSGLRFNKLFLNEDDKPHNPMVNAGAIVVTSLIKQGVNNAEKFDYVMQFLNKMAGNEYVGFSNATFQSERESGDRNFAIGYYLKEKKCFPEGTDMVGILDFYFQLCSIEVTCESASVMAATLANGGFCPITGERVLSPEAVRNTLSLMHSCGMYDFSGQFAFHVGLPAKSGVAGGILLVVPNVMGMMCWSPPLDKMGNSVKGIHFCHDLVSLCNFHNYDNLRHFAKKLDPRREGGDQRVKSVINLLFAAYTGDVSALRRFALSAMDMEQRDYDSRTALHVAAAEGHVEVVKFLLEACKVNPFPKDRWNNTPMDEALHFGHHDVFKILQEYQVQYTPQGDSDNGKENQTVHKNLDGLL
Voltage-gated inwardly rectifying potassium channel KCNH2 (Homo sapiens), sequence (Q12809 whole entry, looked up): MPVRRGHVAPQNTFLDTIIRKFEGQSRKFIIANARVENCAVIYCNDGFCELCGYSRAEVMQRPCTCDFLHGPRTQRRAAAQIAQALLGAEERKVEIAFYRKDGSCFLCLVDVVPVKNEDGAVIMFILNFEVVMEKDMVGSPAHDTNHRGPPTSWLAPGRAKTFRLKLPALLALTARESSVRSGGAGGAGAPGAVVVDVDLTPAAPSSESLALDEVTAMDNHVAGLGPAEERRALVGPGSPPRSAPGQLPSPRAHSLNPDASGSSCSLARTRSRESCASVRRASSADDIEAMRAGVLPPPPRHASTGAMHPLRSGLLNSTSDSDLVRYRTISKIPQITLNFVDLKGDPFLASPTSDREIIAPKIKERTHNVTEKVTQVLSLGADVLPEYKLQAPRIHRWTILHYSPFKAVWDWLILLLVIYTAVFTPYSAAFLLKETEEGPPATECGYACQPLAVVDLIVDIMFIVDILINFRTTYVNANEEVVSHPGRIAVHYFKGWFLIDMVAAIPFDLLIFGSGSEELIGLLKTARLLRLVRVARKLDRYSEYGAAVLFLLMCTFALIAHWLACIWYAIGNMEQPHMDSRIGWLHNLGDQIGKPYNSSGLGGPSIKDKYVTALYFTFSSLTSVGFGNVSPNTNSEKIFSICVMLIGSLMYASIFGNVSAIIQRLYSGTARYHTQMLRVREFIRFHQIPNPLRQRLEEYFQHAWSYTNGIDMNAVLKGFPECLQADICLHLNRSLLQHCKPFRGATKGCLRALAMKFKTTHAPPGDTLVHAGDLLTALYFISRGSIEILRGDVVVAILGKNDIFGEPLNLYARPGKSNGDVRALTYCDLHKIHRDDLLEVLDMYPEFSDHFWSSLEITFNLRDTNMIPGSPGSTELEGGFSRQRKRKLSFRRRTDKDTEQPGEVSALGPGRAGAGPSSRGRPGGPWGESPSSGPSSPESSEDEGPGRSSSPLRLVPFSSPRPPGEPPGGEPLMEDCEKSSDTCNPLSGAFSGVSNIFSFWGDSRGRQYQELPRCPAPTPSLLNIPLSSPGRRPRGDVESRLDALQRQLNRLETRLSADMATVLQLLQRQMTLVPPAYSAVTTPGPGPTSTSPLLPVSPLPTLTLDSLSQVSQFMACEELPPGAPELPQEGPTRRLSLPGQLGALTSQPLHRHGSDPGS

CC[C@H]1CN2CCc3cc(OC)c(OC)cc3[C@@H]2C[C@@H]1C[C@H]1NCCc2cc(OC)c(OC)cc21
inactive: Potency [1] | outcome [2] | outcome [3] | outcome [4]

CN(C)CCCN1c2ccccc2CCc2ccccc21
inactive: Potency [5] | Potency [6] | Potency [1] | outcome [4] | activation [7] -6.39%

CSc1ccc2c(c1)N(CCC1CCCCN1C)c1ccccc1S2 (stereo not drawn)
active: Potency [6] 32.2 µM | Potency [8] 28.7 µM
inactive: Potency [5] | Potency [9] | outcome [2] | outcome [3] | outcome [4]

CNCCC(Oc1ccc(C(F)(F)F)cc1)c1ccccc1 (stereo not drawn)
inactive: Potency [5] | Potency [9] | Potency [1] | outcome [2] | outcome [3] | outcome [4]

CC(C)C(=O)c1c(C(C)C)nn2ccccc12
inactive: Potency [10] | Potency [1] | outcome [2] | outcome [3] | outcome [4]

CCN(CC)CCOC(=O)C1(C2CCCCC2)CCCCC1
inactive: Potency [5] | Potency [1] | outcome [2] | outcome [3] | outcome [4]

COC(=O)C1=C(C)NC(C)=C(C(=O)OC)C1c1ccccc1[N+](=O)[O-]
inactive: Potency [5] | Potency [6] | Potency [9] | outcome [3] | outcome [4] | activation [7] -2.95%

COc1ccc(Cl)cc1C(=O)NCCc1ccc(S(=O)(=O)NC(=O)NC2CCCCC2)cc1
inactive: Potency [5] | Potency [6] | Potency [9] | Potency [1] | outcome [2] | outcome [3] | outcome [4] | activation [7] -6.63% | activation [11] -2.47%

CC(=O)O[C@@]12CO[C@@H]1C[C@H](O)[C@@]1(C)C(=O)[C@H](O)C3=C(C)[C@@H](OC(=O)[C@H](O)[C@@H](NC(=O)OC(C)(C)C)c4ccccc4)C[C@@](O)([C@@H](OC(=O)c4ccccc4)[C@H]21)C3(C)C
active: Potency [17] 37.2 µM
32.1%: viability (% of control) [15]
69%: viability, percent of control [16]
inactive: Potency [10] | outcome [12] | outcome [13] | outcome [14] | Potency [18]

Nc1ncnc2c1ncn2[C@@H]1O[C@H](CO)[C@@H](O)[C@H]1O
inactive: Potency [6] | Potency [8] | Potency [1] | outcome [2] | outcome [3] | outcome [4]

CCOc1nc2cccc(C(=O)O)c2n1Cc1ccc(-c2ccccc2-c2nn[nH]n2)cc1
inactive: Potency [5] | Potency [6]
